G9a block: qHTS Assay for Inhibitors of Histone Lysine Methyltransferase G9a | Histone-lysine N-methyltransferase EHMT2 (Homo sapiens), Q96KQ7 | G9a H3K9 monomethylation, AlphaScreen, 2 h | Potency, µM (titrated, usually from 102 µM), inactives show at the top dose activity, negative = inhibition, actives largely listed as inhibitors | 350,000 compounds, 8.8% hits; further: on the % scale 0 is the no-effect control and ±100 the full control effect; nearly all actives have a fitted effect of over 75% in size
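AlphaScreen detection with an anti-monomethyl H3K9 antibody quantified product after a 2 h room-temperature reaction containing 500 nM biotinylated H3K9 peptide, 20 µM SAM and 20 nM enzyme, which had been preincubated 15 min with compound.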
L3MBTL1 block: qHTS Assay for the Inhibitors of L3MBTL1; Potency, µM (doses to about 57.1 µM), inactives show at the top dose activity, negative = inhibition, most hits filed as inhibitors; AlphaScreen L3MBTL1–H3K9me1 peptide binding; 230,000 compounds, 0.66% hits; further: on the % scale 0 is the no-effect control and ±100 the full control effect; nearly all actives have a fitted effect of over 60% in size
Target sequence (Q9Y468 whole entry, looked up): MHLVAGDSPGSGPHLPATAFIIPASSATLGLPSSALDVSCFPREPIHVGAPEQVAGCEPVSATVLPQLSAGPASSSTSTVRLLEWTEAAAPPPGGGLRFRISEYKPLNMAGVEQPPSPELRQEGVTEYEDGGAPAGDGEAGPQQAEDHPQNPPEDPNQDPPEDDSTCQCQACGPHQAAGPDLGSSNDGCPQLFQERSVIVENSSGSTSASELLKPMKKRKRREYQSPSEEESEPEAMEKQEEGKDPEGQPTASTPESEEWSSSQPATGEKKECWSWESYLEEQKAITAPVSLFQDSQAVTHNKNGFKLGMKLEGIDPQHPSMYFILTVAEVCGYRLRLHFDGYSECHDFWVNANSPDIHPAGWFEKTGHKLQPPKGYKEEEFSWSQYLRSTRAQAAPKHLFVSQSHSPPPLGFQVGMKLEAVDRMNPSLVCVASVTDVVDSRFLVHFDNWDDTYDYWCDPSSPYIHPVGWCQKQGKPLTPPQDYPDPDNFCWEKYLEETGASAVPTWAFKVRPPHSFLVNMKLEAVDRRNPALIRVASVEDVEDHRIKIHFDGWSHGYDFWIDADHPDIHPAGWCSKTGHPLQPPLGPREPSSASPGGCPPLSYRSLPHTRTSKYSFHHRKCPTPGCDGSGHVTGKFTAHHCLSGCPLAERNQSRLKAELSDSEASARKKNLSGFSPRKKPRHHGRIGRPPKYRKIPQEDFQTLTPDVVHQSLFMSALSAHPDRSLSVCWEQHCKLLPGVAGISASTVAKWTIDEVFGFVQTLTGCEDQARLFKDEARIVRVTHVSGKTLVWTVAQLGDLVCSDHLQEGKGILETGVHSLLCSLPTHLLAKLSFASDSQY
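Read-out is AlphaScreen signal from streptavidin donor and nickel chelate acceptor beads (10 ug/mL final each) bridging L3MBTL1 (50 nM) and biotinylated K9-monomethylated H3(1-15) peptide (75 nM), after 30 min compound exposure at room temperature.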
BAZ2B inh: qHTS Assay for Inhibitors of BAZ2B | Potency, µM (doses to about 114 µM), for inactives: top-dose activity change, negative = inhibition, usual class: inhibitors | 360,000 compounds, 4.4% hits | AlphaScreen BAZ2B-H3K14Ac peptide displacement; further: on the % scale 0 is the no-effect control and ±100 the full control effect; nearly all actives have a fitted effect of over 60% in size
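AlphaScreen displacement of biotin-H3(5-23)K14Ac peptide (50 nM final) from BAZ2B (50 nM final) in PBS pH 7.4, 0.01% Tween-20; complex preformed 30 min RT, then compounds (top 110 uM) 30 min RT, beads 20 min dark.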
HP1b chromo inh: HTS for Inhibitors of HP1-beta Chromodomain Interactions with Methylated Histone Tails; 390,000 compounds, 0.56% hits; Potency, µM (series often up to 114 µM), for the others: at the top dose activity change, negative = inhibition, actives largely listed as inhibitors; AID 540317, 2011; Chromobox protein homolog 1 (Homo sapiens), P83916; AlphaScreen HP1-beta / biotin-H3K9me3 peptide binding; further: nearly all actives have a fitted effect of over 70% in size
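AlphaScreen: HP1-beta (50 nM) preformed 30 min with biotin-H3(1-18)K9me3 peptide (50 nM) in PBS pH 7.4, 0.01% Tween-20. Compound added for 30 min at RT, then streptavidin donor/nickel chelate acceptor beads (10 ug/mL) for 30 min.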
Sfp PPTase inh: qHTS Assay for Inhibitors of Bacillus subtilis Sfp phosphopantetheinyl transferase (PPTase); 310,000 compounds, 3.5% hits; Potency, µM, inactives show largest response in the series, negative = inhibition, usual class: inhibitors; Biochemical Sfp PPTase activity, qHTS; AID 1490, 2009;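 further: the enzyme is Sfp with the accession as filed and its product quenches rhodamine fluorescence; 0% = enzyme reaction without inhibitor and -100% = no enzyme wells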
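Fluorescence-quenching assay with 15 nM Sfp, 5 uM rhodamine-CoA and 12.5 uM BHQ-2-labelled ybbR peptide in pH 7.6 Hepes/MgCl2 buffer. Enzyme was pre-incubated with compound for 15 min at room temperature. Rate was taken from the 30-min fluorescence change (525/598 nm).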
JMJD2A Tudor inh: qHTS Assay for Inhibitors of JMJD2A-Tudor Domain. Lysine-specific demethylase 4A (Homo sapiens), O75164. Potency, µM (highest dose often 114 µM), inactives show at the top dose activity change, negative = inhibition, actives largely listed as inhibitors. AID 504339, 2011. AlphaScreen JMJD2A-Tudor / H3K4me3 peptide binding. 390,000 compounds, 4.4% hits; further: on the % scale 0 is the no-effect control and ±100 the full control effect; nearly all actives have a fitted effect of over 50% in size
* marks the source's active call; other numbers are inactive results; [ ] = dose if it differs, or a comment. Hits are enriched below; roughly 12% of the tested compounds scored in any of these assays. The call rests on the fitted dose curve; in most records, active means well fitted curve in the direction sought with a large enough effect; inconclusive means small, poorly fitted or top-dose-only effect, or another doubt; inactive means no such curve, though single readings can be large; an effect the other way counts as inactive or inconclusive. Potency means the concentration at half of the fitted maximal effect.

What do the screens show for `Cc1cc(NC(=O)CSc2nnc(-c3ccco3)n2C)no1`?
G9a block: 20.9%[12.7 µM]; L3MBTL1 block: 0.7%; BAZ2B inh: 7.8%; HP1b chromo inh: 29.6%; JMJD2A Tudor inh: -17.9%

How did CC(=O)Oc1c(S(=O)(=O)c2ccc(C)cc2)c(C)nn1-c1ccccc1 do in these assays?
G9a block: 11.2µM*; L3MBTL1 block: 3.7%; BAZ2B inh: -21.9%; HP1b chromo inh: 26.4%; Sfp PPTase inh: 11.5%; JMJD2A Tudor inh: -30.6%

Results for COc1cccc(-n2ccnc2SCC(=O)Nc2cc(OC)ccc2OC)c1 ?
G9a block: inconclusive; L3MBTL1 block: inconclusive; BAZ2B inh: 28.2µM*; HP1b chromo inh: 44.7µM*; Sfp PPTase inh: -4.2%; JMJD2A Tudor inh: 89.1µM*

What do the screens show for `CC1CCN(S(=O)(=O)c2ccc3c(c2)CCN3C(=O)Nc2ccccc2Br)CC1`?
G9a block: 12.9%[59 µM]; BAZ2B inh: -2.6%; HP1b chromo inh: 41.1%; JMJD2A Tudor inh: -17.1%

What do the screens show for `c1ccc(CSc2nnc(Cc3ccccn3)o2)cc1`?
G9a block: -4.7%; L3MBTL1 block: 2.0%; BAZ2B inh: -10.1%; HP1b chromo inh: 30.8%; Sfp PPTase inh: -10.5%; JMJD2A Tudor inh: -25.0%

How did C/C(=N/Nc1ccc(C(=O)O)cc1)c1ccc(O)c(O)c1O do in these assays?
G9a block: 3.55µM*; L3MBTL1 block: 14.1µM*; BAZ2B inh: -33.4%; HP1b chromo inh: 6.6%; Sfp PPTase inh: 39.8µM*; JMJD2A Tudor inh: 10µM*

What do the screens show for `O=c1nc(Nc2ccc(OCc3ccccc3)cc2)sc2ncccc12`?
G9a block: 50.1µM*; L3MBTL1 block: 1.3%; BAZ2B inh: -11.6%; HP1b chromo inh: 22.0%; Sfp PPTase inh: 5.1%; JMJD2A Tudor inh: -16.2%

What do the screens show for `CC(C)c1ccc2oc(-c3ccc(Cl)c(NC(=O)Cc4ccccc4)c3)nc2c1`?
G9a block: -56.2%[59 µM]; BAZ2B inh: -3.2%; HP1b chromo inh: 42.0%; JMJD2A Tudor inh: -10.0%

How did CCCn1nnnc1NCc1cc(Br)ccc1OC do in these assays?
G9a block: 0.9%; L3MBTL1 block: -19.1%; BAZ2B inh: -37.4%; HP1b chromo inh: 35.4%; Sfp PPTase inh: 7.5%; JMJD2A Tudor inh: 0.0%

Results for COc1ccc(/C=N/Nc2nc(-c3cccc(S(=O)(=O)N4CCCC4)c3)cs2)cc1OC ?
G9a block: 12.6µM*; L3MBTL1 block: -10.4%; BAZ2B inh: -31.7%; HP1b chromo inh: 18.3%; Sfp PPTase inh: -17.3%; JMJD2A Tudor inh: -27.7%

How did CCOC(=O)C1=C(C)N(CC(C)C)C(=O)/C1=C\c1ccc(OCC(=O)Nc2ccccc2)cc1 do in these assays?
G9a block: 50.1µM*; L3MBTL1 block: -18.3%; BAZ2B inh: -37.1%[57.1 µM]; HP1b chromo inh: -4.7%; Sfp PPTase inh: 7.8%; JMJD2A Tudor inh: -35.9%[57.1 µM]

Results for COc1ccc(-c2nc3ccc(NC(C)=O)cc3c(=O)n2Cc2ccccc2)cc1COc1ccc(NC(C)=O)cc1 ?
HP1b chromo inh: 18.7%; JMJD2A Tudor inh: inconclusive

What do the screens show for `Cc1ccc(NC(=O)c2ccc(=O)n(CC(=O)Nc3cccc(C)c3)n2)cc1`?
G9a block: 3.9%[59 µM]; BAZ2B inh: 3.9%; HP1b chromo inh: 32.7%; JMJD2A Tudor inh: -5.0%

Results for COc1ccc(C(=O)NCc2ccccc2)cc1Br ?
G9a block: -2.1%[59 µM]; L3MBTL1 block: inconclusive; BAZ2B inh: -2.1%; HP1b chromo inh: 24.9%; Sfp PPTase inh: 2.9%; JMJD2A Tudor inh: -0.3%

Bioassay records from PubChem BioAssay.
